From the supplement of paper PMC10646978
± gives the standard deviation.

What was measured:
Details in all cases: modulator concentration 10 µM
[1] = tested on: RAW-Dual (murine macrophage reporter line); experiment: NF-kB reporter (SEAP) activity fold change vs agonist alone; higher = enhanced NF-kB activity
Summary of the method: (§1)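 RAW-Dual murine macrophage reporter cells were seeded at 50 000 per well in 384-well plates and pre-incubated 1 hour at 37 °C with compound pin-transferred to 10 μM final. After 1 hour, a PRR agonist was added and cells incubated overnight. Supernatant NF-κB (SEAP, QUANTI-Blue, 620 nm absorbance) and IRF (Lucia luciferase, QUANTI-Luc, luminescence) signals were divided by the mean agonist-only control on the same plate to give fold change. Two replicate plates were averaged, with errors by propagation.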

[2] = tested on: RAW-Dual (murine macrophage reporter line); experiment: IRF reporter (Lucia luciferase) activity fold change vs agonist alone; higher = enhanced IRF activity
Summary of the method: as §1

[3] = tested on: RAW-Dual (murine macrophage reporter line); experiment: viability score (confluency relative to resting cells, overnight) (fraction); higher = more viable, active = viable (0.7 or more)
Summary of the method: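 In 384-well plates, RAW-Dual macrophages received compound at a final 10 μM overnight. Two confluency masks were then made with IncuCyte software from IncuCyte images of all imaged wells. The viability score is defined as confluency relative to resting cells. Passing the cutoff required both masks to lie above 70% of resting cells.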

[4] = agonist: CpG ODN 1826 0.5 ug/mL

Structure (SMILES) | NF-kB reporter [1, 4] | NF-kB reporter ([1]; agonist: LPS 0.1 ug/mL) | NF-kB reporter ([1]; agonist: MPLA […]) | IRF reporter ([2]; agonist: 3'3'-cGAMP 10 ug/mL) | IRF reporter ([2]; agonist: LPS 0.1 ug/mL) | IRF reporter ([2]; agonist: MPLA […]) | viability score [3]
CNCC[C@@H](Oc1cccc2ccccc12)c1cccs1 [Prestw-1708] | 0.661 ± 0.054 | 0.98 ± 0.073 | 1.18 ± 0.19 | 1.19 ± 0.076 | 1.11 ± 0.16 | 1.16 ± 0.28 | 0.384 (inactive)
NNc1ncnc2scc(-c3ccc(Cl)cc3)c12 | 0.931 ± 0.071 | 0.867 ± 0.07 | 1.32 ± 0.42 | 0.333 ± 0.015 | 1.3 ± 0.15 | 1.48 ± 0.21 | 0.997 (active)
COc1ccc(Cn2c(SC)nc3c(c2=O)C2(CCCCC2)Cc2ccccc2-3)cc1 | 1.43 ± 0.45 | 0.856 ± 0.076 | 1.15 ± 0.2 | 0.791 ± 0.099 | 0.995 ± 0.076 | 1.33 ± 0.25 | 0.989 (active)
O=C(NCCCCNC(=O)c1cncc(Br)c1)c1cncc(Br)c1 | 0.947 ± 0.053 | 0.973 ± 0.095 | 0.907 ± 0.075 | 0.946 ± 0.038 | 1.37 ± 0.093 | 1.16 ± 0.24 | 0.991 (active)
Cc1ccc(CSCCNC(=O)CN(c2cccc(C)c2)S(C)(=O)=O)cc1 | 0.951 ± 0.09 | 1.01 ± 0.056 | 0.99 ± 0.061 | 0.998 ± 0.025 | 1.44 ± 0.2 | 1.15 ± 0.2 | 1 (active)
Cc1ccc(S(=O)(=O)N2CCN(C(C)C)CC2)cc1 | 1.13 ± 0.11 | 0.94 ± 0.14 | 1.01 ± 0.043 | 0.96 ± 0.17 | 0.898 ± 0.037 | 0.994 ± 0.1 | 0.996 (active)
O=C1OC(CNS(=O)(=O)c2ccccc2Cl)CN1c1ccc(Cl)c(Cl)c1 (stereo not given) | 1.08 ± 0.078 | 1.22 ± 0.11 | 0.926 ± 0.058 | 1.13 ± 0.06 | 1.11 ± 0.068 | 1.08 ± 0.24 | 1.01 (active)
CCN(CC)CC#CCOC(=O)C(O)(c1ccccc1)C1CCCCC1 (stereo not given) | 0.65 ± 0.059 | 1.2 ± 0.094 | 1.18 ± 0.053 | 0.92 ± 0.062 | 1.67 ± 0.11 | 1.3 ± 0.32 | 0.293 (inactive)
O=C(NCCN1CCOCC1)c1cc2nc(-c3ccccc3)cc(C(F)(F)F)n2n1 | 0.898 ± 0.078 | 1.06 ± 0.091 | 0.933 ± 0.061 | 0.607 ± 0.033 | 1.09 ± 0.098 | 1.01 ± 0.09 | 1 (active)
Cc1[nH]c2ccccc2c1CCNCc1ccc(/C=C/C(=O)NO)cc1 | 0.22 ± 0.015 | 1.58 ± 0.1 | 2.77 ± 0.17 | 0.0565 ± 0.0025 | 0.355 ± 0.032 | 0.509 ± 0.06 | 0.055 (inactive)
Cl.NCCCC(N)(C(=O)O)C(F)F.O (stereo not given) | 1.06 ± 0.25 | 1.09 ± 0.065 | 1.2 ± 0.18 | 0.922 ± 0.035 | 1.3 ± 0.15 | 1.19 ± 0.15 | 0.994 (active)
CC(C)c1nc(CN(C)C(=O)N[C@H](C(=O)N[C@@H](Cc2ccccc2)C[C@H](O)[C@H](Cc2ccccc2)NC(=O)OCc2cncs2)C(C)C)cs1 | 0.57 ± 0.047 | 0.468 ± 0.036 | 0.8 ± 0.053 | 1.04 ± 0.14 | 0.993 ± 0.049 | 0.92 ± 0.096 | 1 (active)
CCOc1cc(C=C2SC(=S)N(CCS(=O)(=O)O)C2=O)ccc1O | 0.952 ± 0.087 | 1.04 ± 0.077 | 0.951 ± 0.15 | 0.925 ± 0.027 | 1.28 ± 0.14 | 0.997 ± 0.2 | 1.02 (active)
Cl.Cl.NC1=NN(c2ccc(N)cc2)CC1 | 0.251 ± 0.043 | 1 ± 0.084 | 0.991 ± 0.13 | 0.763 ± 0.035 | 1.34 ± 0.28 | 1.22 ± 0.15 | 1 (active)
CCN1CCN(c2nc3c(c(=O)[nH]c(=O)n3C)n2CC(O)COc2cc(C)ccc2C(C)C)CC1 (stereo not given) | 1.18 ± 0.067 | 1.08 ± 0.086 | 1.2 ± 0.064 | 1.1 ± 0.061 | 1.38 ± 0.14 | 1.48 ± 0.31 | 0.956 (active)
Oc1ccc(N=Cc2ccccc2)cc1 | 1.38 ± 0.18 | 1.2 ± 0.079 | 2.67 ± 0.18 | 0.605 ± 0.037 | 0.924 ± 0.082 | 1.58 ± 0.35 | 0.988 (active)
COc1ccc(-c2cc(C(F)F)nn2-c2ccc(S(N)(=O)=O)cc2)cc1F | 0.989 ± 0.29 | 0.98 ± 0.05 | 0.993 ± 0.068 | 0.935 ± 0.052 | 1.3 ± 0.24 | 1.23 ± 0.18 | 0.998 (active)
NC[C@H]1CC[C@H](C(=O)O)CC1 | 0.939 ± 0.1 | 1.06 ± 0.073 | 0.958 ± 0.021 | 0.993 ± 0.14 | 1.01 ± 0.061 | 1.13 ± 0.11 | 0.999 (active)
O=C(CCC1CCCCC1)Nc1ccc(Br)cc1 | 1.02 ± 0.068 | 0.98 ± 0.074 | 1.07 ± 0.029 | 0.591 ± 0.029 | 0.922 ± 0.048 | 0.976 ± 0.096 | 0.986 (active)
C#Cc1cccc(Nc2ncnc3cc(OC)c(OCCCCCCC(=O)NO)cc23)c1 | 1.12 ± 0.058 | 1.45 ± 0.11 | 2.44 ± 0.12 | 0.563 ± 0.034 | 0.43 ± 0.029 | 0.581 ± 0.068 | 0.973 (active)
CCOC(=O)C1CCCN(S(=O)(=O)c2ccc(F)cc2)C1 (stereo not given) | 1.07 ± 0.12 | 1.1 ± 0.11 | 0.97 ± 0.059 | 0.964 ± 0.06 | 1.3 ± 0.18 | 1.02 ± 0.3 | 0.983 (active)
CC(C)c1ccc(NC(=O)C2CCCCC2C(=O)O)cc1 (stereo not given) | 1.19 ± 0.074 | 1.06 ± 0.07 | 0.994 ± 0.071 | 0.93 ± 0.031 | 1.51 ± 0.1 | 1.24 ± 0.12 | 0.996 (active)
Cc1ccc(C23CC4CC(CC(CN)(C4)C2)C3)cc1C.Cl | 0.652 ± 0.44 | 0.309 ± 0.056 | 1.08 ± 0.35 | 0.11 ± 0.0065 | 0.32 ± 0.1 | 0.256 ± 0.11 | 0.51 (inactive)
CCOC(=O)C1C(=O)NC(SCC(N)=O)=C(C#N)C1c1ccccc1OCC (stereo not given) | 0.936 ± 0.052 | 0.994 ± 0.063 | 0.926 ± 0.07 | 1 ± 0.072 | 1.25 ± 0.083 | 1.03 ± 0.098 | 1 (active)
COc1cccc2c1C(=O)c1c(O)c3c(c(O)c1C2=O)C[C@@](O)(C(C)=O)C[C@@H]3O[C@H]1C[C@H](N)[C@H](O)[C@H](C)O1.Cl | 0.115 ± 0.0076 | 0.0574 ± 0.0063 | 0.0998 ± 0.0052 | 0.0163 ± 0.004 | 0.0195 ± 0.0046 | 0.0153 ± 0.0037 | 0.0601 (inactive)
